Assay results as given in the supplement of paper PMC10849652.
Targets with a hit are over-represented here; the source holds about 7,900 in all. About 0.6% of all pairs of compound and target were hits. A number with no mark means an inactive call.

How the values were obtained:
Assay in all cases: log2 fold change, soluble protein after heating vs DMSO (PISA); higher = thermal stabilisation; K562 cells, 10 uM, 30 min; active = over 0.2 and 3.5 SD of the protein, either way, in both replicates (recomputed)
IRAK-1-4 Inhibitor I = compound: C1COCCN1CCN2C3=CC=CC=C3N=C2NC(=O)C4=CC(=CC=C4)[N+](=O)[O-] [IRAK-1-4 Inhibitor I]
Procedure, shortened: (§1)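 Aliquots of K562 cells (2×10^6 cells/mL) treated with 10 μM compound for 30 min were heated for 3 min over 48°C-58°C. After pooling and extraction in PBS with 0.5% NP-40 at 4°C, soluble protein from a 21,000xg, 90 min spin was quantified by TMTpro 16plex LC-MS/MS with channel sums equalised. Thermal stability is expressed against control samples, from duplicates, as a log2 fold change.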

ibrutinib = compound: C=CC(=O)N1CCC[C@@H](n2nc(-c3ccc(Oc4ccccc4)cc3)c3c(N)ncnc32)C1 [ibrutinib]
Procedure, shortened: as §1

[1] = compound: CC(=O)c1cnc2ccc(-c3cc(Cl)c(O)c(Cl)c3)nc2c1N[C@H]1CC[C@H](CN(C)C)CC1
Procedure, shortened: as §1

ralimetinib = compound: CC(C)(C)Cn1c(N)nc2ccc(-c3[nH]c(C(C)(C)C)nc3-c3ccc(F)cc3)nc21 [ralimetinib]
Procedure, shortened: as §1

[2] = compound: CC(C)(O)CC(=O)NCCn1ccc2ncnc(Nc3ccc(Oc4cccc(C(F)(F)F)c4)c(Cl)c3)c21
Procedure, shortened: as §1

[3] = compound: CC(C)C1=C2N=C(C=C(N2N=C1)NCC3=CC=CC=C3)NCCCCCCN
Procedure, shortened: as §1

[4] = compound: CC(C)C[C@@H](C=O)NC(=O)[C@H](CC(C)C)NC(=O)[C@H](CC(C)C)NC(=O)OCc1ccccc1
Procedure, shortened: as §1

pinometostat = compound: CC(C)N(C[C@H]1O[C@@H](n2cnc3c(N)ncnc32)[C@H](O)[C@@H]1O)[C@H]1C[C@@H](CCc2nc3cc(C(C)(C)C)ccc3[nH]2)C1 [pinometostat]
Procedure, shortened: as §1

[5] = compound: CC1=C(C(CC(=O)N1)C2=CC=C(C=C2)C(F)(F)F)C(=O)NC3=C(C=C4C(=C3)C=NN4)F
Procedure, shortened: as §1

[6] = compound: CC1=C(C2=C(C=C1)C(=O)C3=CC=CC=C3N2CCCN)C
Procedure, shortened: as §1

[7] = compound: CC1=C(C=C(C=C1)NC(=O)C2=CC(=CC=C2)C(C)(C)C#N)NC3=CC4=C(C=C3)N=CN(C4=O)C
Procedure, shortened: as §1

[8] = compound: CC1=C(C=C(C=C1)NC(=O)C2=CC(=CC=C2)N(C)C)NC(=O)C3=CC=C(C=C3)O
Procedure, shortened: as §1

[9] = compound: CC1=CC=C(C=C1)SC2=C3C=C(SC3=CN=C2)C(=O)N
Procedure, shortened: as §1

[10] = compound: CC1=NC(=CC=C1)C2=C(N=C(N2)C(C)(C)C)C3=CC4=NC=CN=C4C=C3
Procedure, shortened: as §1

Nexturastat A = compound: CCCCN(Cc1ccc(C(=O)NO)cc1)C(=O)Nc1ccccc1 [Nexturastat A]
Procedure, shortened: as §1

vemurafenib = compound: CCCS(=O)(=O)Nc1ccc(F)c(C(=O)c2c[nH]c3ncc(-c4ccc(Cl)cc4)cc23)c1F [vemurafenib]
Procedure, shortened: as §1

[11] = compound: CCCS(=O)(=O)Nc1ccc(F)c(C(=O)c2c[nH]c3ncc(Cl)cc23)c1F
Procedure, shortened: as §1

[12] = compound: CCCc1cc(C)[nH]c(=O)c1CNC(=O)c1cc(-c2ccnc(N3CCN(C)CC3)c2)cc2c1cnn2C(C)C
Procedure, shortened: as §1

givinostat = compound: CCN(CC)Cc1ccc2cc(COC(=O)Nc3ccc(C(=O)NO)cc3)ccc2c1 [givinostat]
Procedure, shortened: as §1

barasertib = compound: CCN(CCCOc1ccc2c(Nc3cc(CC(=O)Nc4cccc(F)c4)[nH]n3)ncnc2c1)CCOP(=O)(O)O [barasertib]
Procedure, shortened: as §1

Sequence of UniProt P49914 (P49914 whole entry, looked up): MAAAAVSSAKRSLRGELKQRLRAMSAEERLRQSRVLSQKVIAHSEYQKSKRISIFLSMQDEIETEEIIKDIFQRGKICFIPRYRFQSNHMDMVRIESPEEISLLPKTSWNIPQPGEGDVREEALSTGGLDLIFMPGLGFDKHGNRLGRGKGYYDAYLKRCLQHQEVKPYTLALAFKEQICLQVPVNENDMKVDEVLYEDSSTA
Sequence of UniProt Q9Y314 (Q9Y314 whole entry, looked up): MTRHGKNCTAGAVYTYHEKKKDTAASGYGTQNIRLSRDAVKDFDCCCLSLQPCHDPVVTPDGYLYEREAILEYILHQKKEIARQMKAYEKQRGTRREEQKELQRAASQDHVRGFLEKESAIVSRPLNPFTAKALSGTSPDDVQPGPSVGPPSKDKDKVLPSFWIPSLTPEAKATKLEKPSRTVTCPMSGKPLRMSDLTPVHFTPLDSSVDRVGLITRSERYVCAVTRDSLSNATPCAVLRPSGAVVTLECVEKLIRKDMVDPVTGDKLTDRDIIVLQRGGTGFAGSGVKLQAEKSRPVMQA
Sequence of UniProt Q9H019 (Q9H019 whole entry, looked up): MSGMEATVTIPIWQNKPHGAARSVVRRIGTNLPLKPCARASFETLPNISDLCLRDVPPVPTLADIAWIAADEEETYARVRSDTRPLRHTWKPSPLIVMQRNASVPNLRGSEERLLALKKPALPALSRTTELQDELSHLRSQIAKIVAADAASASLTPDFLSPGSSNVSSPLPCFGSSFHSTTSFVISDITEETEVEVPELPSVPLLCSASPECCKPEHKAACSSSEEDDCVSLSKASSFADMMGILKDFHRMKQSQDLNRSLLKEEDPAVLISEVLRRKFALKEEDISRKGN
Sequence of UniProt P03891 (P03891 whole entry, looked up): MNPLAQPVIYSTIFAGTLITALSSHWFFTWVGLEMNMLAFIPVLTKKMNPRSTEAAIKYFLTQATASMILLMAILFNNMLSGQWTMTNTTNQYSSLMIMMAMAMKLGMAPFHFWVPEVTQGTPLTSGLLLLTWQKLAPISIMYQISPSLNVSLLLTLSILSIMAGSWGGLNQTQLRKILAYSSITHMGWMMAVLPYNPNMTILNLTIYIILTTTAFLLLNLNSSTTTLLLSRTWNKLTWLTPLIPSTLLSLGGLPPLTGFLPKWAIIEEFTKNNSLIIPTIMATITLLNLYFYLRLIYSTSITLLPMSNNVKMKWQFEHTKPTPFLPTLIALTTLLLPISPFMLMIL
Sequence of UniProt Q6N063 (Q6N063 whole entry, looked up): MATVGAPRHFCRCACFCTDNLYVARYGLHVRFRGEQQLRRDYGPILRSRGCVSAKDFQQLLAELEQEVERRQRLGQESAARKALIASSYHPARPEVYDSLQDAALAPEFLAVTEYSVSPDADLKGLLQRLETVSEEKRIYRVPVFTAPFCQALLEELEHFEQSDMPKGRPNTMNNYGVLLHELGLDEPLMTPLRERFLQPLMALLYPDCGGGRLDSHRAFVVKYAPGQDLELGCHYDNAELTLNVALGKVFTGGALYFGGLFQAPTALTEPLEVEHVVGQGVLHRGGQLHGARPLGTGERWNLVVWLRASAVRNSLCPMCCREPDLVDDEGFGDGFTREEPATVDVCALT
Sequence of UniProt Q68DK7 (Q68DK7 whole entry, looked up): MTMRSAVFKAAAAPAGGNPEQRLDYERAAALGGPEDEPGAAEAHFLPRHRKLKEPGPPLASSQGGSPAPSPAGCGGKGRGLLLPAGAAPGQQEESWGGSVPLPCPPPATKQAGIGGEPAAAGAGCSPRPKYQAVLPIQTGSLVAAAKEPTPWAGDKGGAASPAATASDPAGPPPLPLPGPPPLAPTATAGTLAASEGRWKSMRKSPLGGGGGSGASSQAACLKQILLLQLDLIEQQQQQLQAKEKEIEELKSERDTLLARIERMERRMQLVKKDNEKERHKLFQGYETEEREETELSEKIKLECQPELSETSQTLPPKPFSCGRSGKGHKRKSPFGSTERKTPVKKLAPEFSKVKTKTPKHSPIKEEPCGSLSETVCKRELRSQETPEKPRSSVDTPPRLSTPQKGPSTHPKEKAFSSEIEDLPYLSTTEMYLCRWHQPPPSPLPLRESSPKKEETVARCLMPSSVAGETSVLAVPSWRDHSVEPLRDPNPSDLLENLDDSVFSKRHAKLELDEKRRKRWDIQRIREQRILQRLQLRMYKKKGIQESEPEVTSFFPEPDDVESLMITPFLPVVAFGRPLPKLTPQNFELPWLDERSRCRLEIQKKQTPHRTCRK
Sequence of UniProt Q9Y5B8 (Q9Y5B8 whole entry, looked up): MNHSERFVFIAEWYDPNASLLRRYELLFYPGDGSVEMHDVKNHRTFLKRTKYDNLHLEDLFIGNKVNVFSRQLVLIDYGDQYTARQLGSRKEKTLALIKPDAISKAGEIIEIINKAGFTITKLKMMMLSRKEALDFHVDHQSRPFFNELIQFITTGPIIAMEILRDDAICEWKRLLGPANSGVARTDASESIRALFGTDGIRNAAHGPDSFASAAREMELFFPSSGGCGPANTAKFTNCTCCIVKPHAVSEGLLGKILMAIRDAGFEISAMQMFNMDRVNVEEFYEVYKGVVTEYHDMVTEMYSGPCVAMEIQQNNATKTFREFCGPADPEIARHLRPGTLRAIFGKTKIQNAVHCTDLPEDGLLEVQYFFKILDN
Sequence of UniProt O75438 (O75438 whole entry, looked up): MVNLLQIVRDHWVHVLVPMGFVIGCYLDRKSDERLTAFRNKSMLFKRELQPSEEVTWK
Sequence of UniProt P25208 (P25208 whole entry, looked up): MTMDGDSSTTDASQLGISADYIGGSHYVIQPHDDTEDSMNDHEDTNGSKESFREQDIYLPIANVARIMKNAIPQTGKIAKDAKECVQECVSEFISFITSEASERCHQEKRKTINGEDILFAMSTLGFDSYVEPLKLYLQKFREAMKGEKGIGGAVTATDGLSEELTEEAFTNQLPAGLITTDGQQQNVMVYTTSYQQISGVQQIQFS
Sequence of UniProt Q8N5F7 (Q8N5F7 whole entry, looked up): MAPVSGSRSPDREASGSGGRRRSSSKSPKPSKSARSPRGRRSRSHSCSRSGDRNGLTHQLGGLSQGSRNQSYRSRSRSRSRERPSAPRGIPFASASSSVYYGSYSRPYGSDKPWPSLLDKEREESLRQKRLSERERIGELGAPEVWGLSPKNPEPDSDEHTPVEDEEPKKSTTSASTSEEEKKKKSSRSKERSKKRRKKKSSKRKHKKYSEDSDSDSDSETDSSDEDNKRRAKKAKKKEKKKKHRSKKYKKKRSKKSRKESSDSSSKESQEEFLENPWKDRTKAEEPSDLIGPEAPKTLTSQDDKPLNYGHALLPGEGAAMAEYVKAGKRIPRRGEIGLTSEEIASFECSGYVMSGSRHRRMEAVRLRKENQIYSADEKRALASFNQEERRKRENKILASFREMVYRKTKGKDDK
Sequence of UniProt Q96H55 (Q96H55 whole entry, looked up): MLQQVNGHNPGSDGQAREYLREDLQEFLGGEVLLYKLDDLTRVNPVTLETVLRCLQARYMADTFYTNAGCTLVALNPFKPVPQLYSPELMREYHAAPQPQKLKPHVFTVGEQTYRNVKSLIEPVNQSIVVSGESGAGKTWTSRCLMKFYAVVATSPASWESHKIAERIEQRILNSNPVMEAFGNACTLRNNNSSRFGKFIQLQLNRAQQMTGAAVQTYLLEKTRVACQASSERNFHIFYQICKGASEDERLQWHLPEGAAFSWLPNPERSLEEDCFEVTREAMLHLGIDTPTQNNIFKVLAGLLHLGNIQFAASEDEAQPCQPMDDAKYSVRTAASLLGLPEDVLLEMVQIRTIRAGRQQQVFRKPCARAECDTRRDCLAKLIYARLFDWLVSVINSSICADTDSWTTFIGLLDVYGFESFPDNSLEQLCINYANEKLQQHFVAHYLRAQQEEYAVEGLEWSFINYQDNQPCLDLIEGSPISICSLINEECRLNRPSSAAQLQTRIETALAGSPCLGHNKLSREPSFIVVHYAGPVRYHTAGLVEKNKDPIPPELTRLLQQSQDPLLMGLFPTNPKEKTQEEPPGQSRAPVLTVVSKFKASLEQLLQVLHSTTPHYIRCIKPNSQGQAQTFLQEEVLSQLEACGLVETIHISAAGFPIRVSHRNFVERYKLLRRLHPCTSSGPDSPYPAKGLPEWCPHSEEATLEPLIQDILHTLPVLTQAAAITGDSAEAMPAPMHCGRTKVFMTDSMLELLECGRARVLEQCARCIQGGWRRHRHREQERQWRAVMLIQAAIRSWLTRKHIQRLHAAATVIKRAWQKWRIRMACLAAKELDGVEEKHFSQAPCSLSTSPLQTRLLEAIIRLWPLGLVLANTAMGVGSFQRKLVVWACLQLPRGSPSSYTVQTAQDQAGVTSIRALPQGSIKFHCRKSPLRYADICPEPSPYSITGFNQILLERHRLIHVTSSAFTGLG
Sequence of UniProt Q9UH92 (Q9UH92 whole entry, looked up): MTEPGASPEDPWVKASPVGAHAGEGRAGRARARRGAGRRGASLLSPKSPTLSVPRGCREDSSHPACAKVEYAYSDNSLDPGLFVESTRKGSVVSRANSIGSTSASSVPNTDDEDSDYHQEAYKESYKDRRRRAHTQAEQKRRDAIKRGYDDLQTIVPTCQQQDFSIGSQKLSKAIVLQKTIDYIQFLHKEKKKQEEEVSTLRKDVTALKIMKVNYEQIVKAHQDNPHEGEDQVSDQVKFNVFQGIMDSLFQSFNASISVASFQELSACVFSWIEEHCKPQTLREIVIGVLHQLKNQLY
Sequence of UniProt P40261 (P40261 whole entry, looked up): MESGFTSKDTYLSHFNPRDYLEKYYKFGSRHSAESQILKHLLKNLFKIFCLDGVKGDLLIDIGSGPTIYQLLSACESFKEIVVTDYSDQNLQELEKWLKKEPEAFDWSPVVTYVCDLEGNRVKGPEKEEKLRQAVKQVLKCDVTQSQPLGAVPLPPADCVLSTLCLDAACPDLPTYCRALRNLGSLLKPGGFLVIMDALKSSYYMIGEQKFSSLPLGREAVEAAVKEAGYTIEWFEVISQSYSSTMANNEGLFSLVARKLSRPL
Sequence of UniProt Q9Y605 (Q9Y605 whole entry, looked up): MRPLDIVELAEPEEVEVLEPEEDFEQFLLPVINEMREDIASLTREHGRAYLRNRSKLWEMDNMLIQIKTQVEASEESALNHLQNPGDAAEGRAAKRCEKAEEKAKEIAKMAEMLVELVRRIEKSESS

Target | log2 fold change (IRAK-1-4 Inhibitor I) | log2 fold change (ibrutinib) | log2 fold change [1] | log2 fold change (ralimetinib) | log2 fold change [2] | log2 fold change [3] | log2 fold change [4] | log2 fold change (pinometostat) | log2 fold change [5] | log2 fold change [6] | log2 fold change [7] | log2 fold change [8] | log2 fold change [9] | log2 fold change [10] | log2 fold change (Nexturastat A) | log2 fold change (vemurafenib) | log2 fold change [11] | log2 fold change [12] | log2 fold change (givinostat) | log2 fold change (barasertib)
MTHFS (UniProt P49914) | -0.003 | -0.01 | -0.009 | -0.09 | -0.095 | -0.009 | 0.007 | -0.03 | -0.044 | 0.031 | 0.047 | -0.054 | -0.01 | 0.047 | -0.005 | -0.017 | 0.01 | -0.041 | -0.063 | 0.009
NNMT (UniProt P40261) | 0.035 | 0.06 | -0.028 | – | -0.026 | -0.026 | – | 0.276 (active) | -0.002 | -0.006 | 0.038 | – | 0.012 | 0.039 | -0.082 | 0.011 | -0.001 | -0.093 | -0.076 | -0.04
MSL1 (UniProt Q68DK7) | 0.007 | 0.01 | -0.039 | 0.184 | -0.086 | 0.071 | -0.005 | -0.1 | -0.022 | – | -0.014 | 0.037 | -0.026 | 0.039 | 0.185 | -0.02 | -0.001 | 0.05 | 0.197 | -0.002
NDUFB1 (UniProt O75438) | 0.034 | 0.024 | 0.06 | – | -0.043 | -0.052 | – | 0.065 | 0.059 | 0.158 | -0.087 | – | -0.08 | 0.067 | 0.027 | -0.001 | 0.065 | 0.025 | -0.015 | -0.009
NKAP (UniProt Q8N5F7) | 0 | 0.004 | -0.218 | 0.033 | 0.105 | -0.123 | 0.103 | 0.032 | 0.165 | -0.022 | – | 0.233 | 0.017 | 0.052 | 0.042 | 0.073 | 0.046 | 0.15 | 0.044 | -0.165
NHLRC2 (UniProt Q8NBF2) | 0.039 | 0.07 | -0.02 | -0.122 | -0.026 | -0.124 | 0.143 | 0.013 | 0.004 | 0.023 | -0.06 | 0.225 | -0.014 | -0.014 | -0.055 | -0.053 | -0.048 | -0.076 | -0.006 | -0.004
OGFOD2 (UniProt Q6N063) | 0.016 | -0.023 | -0.102 | 0.011 | -0.031 | -0.079 | 0.002 | 0.025 | -0.001 | -0.073 | – | -0.007 | – | -0.091 | 0.117 | 0.001 | – | 0.037 | -0.041 | 0.059
MT-ND2 (UniProt P03891) | -0.021 | -0.042 | -0.171 | -0.119 | – | -0.221 | -0.089 | -0.075 | -0.076 | 0.113 | – | 0.109 | -0.047 | 0.062 | – | 0.065 | 0.198 | -0.123 | 0.006 | 0.079
MRPS26 (UniProt Q9BYN8) | -0.09 | 0.008 | 0.007 | -0.049 | -0.143 | 0.03 | 0.137 | 0.037 | – | -0.133 | 0.021 | -0.083 | 0.002 | -0.03 | 0.075 | -0.004 | 0.049 | -0.056 | 0.098 | 0.026
NA, A0A2R8Y3M9 | 0.087 | 0.215 | -0.207 | -0.08 | – | – | 0.056 | -0.001 | 0.253 | – | -0.126 | 0.546 | 0.225 | 0.178 | – | – | -0.086 | – | – | -0.138
PAFAH2 (UniProt Q99487) | 0.106 | 0.048 | -0.012 | -0.033 | – | 0.025 | 0.007 | -0.011 | – | 0.02 | -0.09 | 0.006 | 0.019 | -0.038 | – | 0.093 | -0.015 | – | 0.059 | -0.044
NOSIP (UniProt Q9Y314) | -0.401 | -0.032 | -0.033 | -0.065 | -0.135 | -0.106 | -0.039 | 0.085 | -0.143 | 0.186 | 0.02 | -0.2 | 0.032 | 0.012 | 0.149 | 0.247 | 0.168 | 0.047 | 0.14 | 0.197
NFYB (UniProt P25208) | 0.07 | -0.051 | 0.019 | 0.016 | – | 0.054 | -0.007 | -0.043 | 0.026 | 0.411 (active) | -0.012 | -0.118 | -0.023 | 0.025 | – | 0.026 | 0.025 | 0.044 | -0.012 | 0.049
MRFAP1 (UniProt Q9Y605) | 0.218 | -0.017 | 0.206 | -0.022 | – | -0.056 | 0.437 | -0.016 | 0.28 | -0.339 | -0.073 | -0.011 | 0.101 | -0.045 | – | -0.148 | 0.046 | 0.009 | 0.017 | 0.036
NME7 (UniProt Q9Y5B8) | 0.056 | -0.054 | -0.038 | 0.095 | -0.116 | -0.066 | 0.059 | 0.065 | – | -0.086 | -0.008 | -0.089 | -0.021 | 0.059 | 0.024 | -0.037 | 0.081 | -0.06 | -0.202 | 0.042
MLX (UniProt Q9UH92) | -0.033 | -0.058 | -0.132 | 0.077 | -0.163 | -0.236 | 0.14 | 0.016 | 0.043 | -0.008 | 0.035 | -0.027 | 0.082 | 0 | 0.009 | – | 0.008 | 0.071 | 0.047 | 0.117
MTFR1L (UniProt Q9H019) | 0.04 | 0.048 | -0.052 | -0.005 | 0.014 | -0.412 | 0.047 | 0.003 | 0.041 | -0.05 | 0.082 | -0.006 | 0.008 | -0.122 | -0.027 | 0.048 | 0.116 | – | 0.031 | -0.026
MYO19 (UniProt Q96H55) | 0.014 | -0.11 | 0.168 | 0.115 | 0.079 | -0.06 | 0.176 | 0.014 | -0.198 | – | – | 0.069 | 0.091 | -0.054 | 0.382 | -0.082 | 0.554 (active) | – | 0.143 | 0.039
